# Assay results reported in the supplement of paper PMC12819154, “High-throughput peptide-centric local stability assay extends protein–ligand identification to membrane proteins, tissues and bacteria” (Nature Structural & Molecular Biology, 2025).
# Compound: CN[C@@H]1C[C@H]2O[C@@](C)([C@@H]1OC)n1c3ccccc3c3c4c(c5c6ccccc6n2c5c31)C(=O)NC4 [staurosporine]
# Assay: log2 fold change of tryptic peptide abundance, ligand vs vehicle (limited proteolysis) (log2 ratio); higher = more trypsin-susceptible (destabilized)
# Conditions: ligand concentration: 20 uM; sample: mouse liver crude lysate; replicate design: treated separately
# Sequence of UniProt Q64459 (Q64459 whole entry): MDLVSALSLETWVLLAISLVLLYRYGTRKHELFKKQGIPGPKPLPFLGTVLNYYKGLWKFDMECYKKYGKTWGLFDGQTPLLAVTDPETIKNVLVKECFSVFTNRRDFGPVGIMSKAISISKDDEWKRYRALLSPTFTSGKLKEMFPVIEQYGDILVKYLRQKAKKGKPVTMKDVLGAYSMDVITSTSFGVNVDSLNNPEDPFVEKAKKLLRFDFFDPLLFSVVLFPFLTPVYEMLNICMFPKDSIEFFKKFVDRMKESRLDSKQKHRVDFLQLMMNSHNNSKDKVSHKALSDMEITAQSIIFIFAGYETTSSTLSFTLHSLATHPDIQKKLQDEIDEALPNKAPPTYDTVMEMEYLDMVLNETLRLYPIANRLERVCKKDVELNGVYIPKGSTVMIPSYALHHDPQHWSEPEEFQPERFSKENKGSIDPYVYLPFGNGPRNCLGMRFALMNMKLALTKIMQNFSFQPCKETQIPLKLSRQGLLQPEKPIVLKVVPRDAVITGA
# Sequence of UniProt Q80ZW0 (Q80ZW0 whole entry): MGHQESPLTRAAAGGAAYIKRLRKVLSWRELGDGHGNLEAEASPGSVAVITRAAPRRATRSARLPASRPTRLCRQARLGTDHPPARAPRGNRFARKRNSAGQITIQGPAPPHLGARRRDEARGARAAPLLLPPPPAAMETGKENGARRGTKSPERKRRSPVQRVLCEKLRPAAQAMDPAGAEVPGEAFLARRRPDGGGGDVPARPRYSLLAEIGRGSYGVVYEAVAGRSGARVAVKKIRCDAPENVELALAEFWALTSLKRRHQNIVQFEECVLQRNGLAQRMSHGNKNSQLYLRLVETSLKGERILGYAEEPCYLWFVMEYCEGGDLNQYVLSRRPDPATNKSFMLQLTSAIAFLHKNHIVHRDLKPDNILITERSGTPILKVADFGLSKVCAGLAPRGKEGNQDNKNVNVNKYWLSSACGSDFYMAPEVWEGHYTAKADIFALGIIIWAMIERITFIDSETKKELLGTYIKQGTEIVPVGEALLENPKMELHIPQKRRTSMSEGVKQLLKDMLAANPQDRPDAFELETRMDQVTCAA
# Sequence of UniProt Q9D2C7 (Q9D2C7 whole entry): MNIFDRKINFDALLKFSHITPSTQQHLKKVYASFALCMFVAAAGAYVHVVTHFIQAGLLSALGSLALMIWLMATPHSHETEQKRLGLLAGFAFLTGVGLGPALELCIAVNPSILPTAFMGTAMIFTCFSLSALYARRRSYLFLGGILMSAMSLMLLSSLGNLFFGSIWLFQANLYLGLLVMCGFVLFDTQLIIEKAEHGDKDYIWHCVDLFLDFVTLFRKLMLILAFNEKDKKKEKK
# Sequence of UniProt Q9WV60 (Q9WV60 whole entry, looked up): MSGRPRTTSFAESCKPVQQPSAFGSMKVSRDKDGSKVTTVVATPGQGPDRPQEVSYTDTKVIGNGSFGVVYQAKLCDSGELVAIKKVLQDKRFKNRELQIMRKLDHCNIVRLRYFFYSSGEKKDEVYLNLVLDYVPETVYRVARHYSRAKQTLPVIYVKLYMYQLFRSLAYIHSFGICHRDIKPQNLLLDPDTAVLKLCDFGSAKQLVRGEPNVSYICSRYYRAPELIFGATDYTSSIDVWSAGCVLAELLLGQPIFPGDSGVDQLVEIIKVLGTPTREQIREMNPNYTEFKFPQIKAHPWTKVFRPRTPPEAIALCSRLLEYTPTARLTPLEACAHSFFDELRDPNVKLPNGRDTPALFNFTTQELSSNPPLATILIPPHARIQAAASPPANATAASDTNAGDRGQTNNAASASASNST
# Sequence of UniProt Q3U3Q1 (Q3U3Q1 whole entry): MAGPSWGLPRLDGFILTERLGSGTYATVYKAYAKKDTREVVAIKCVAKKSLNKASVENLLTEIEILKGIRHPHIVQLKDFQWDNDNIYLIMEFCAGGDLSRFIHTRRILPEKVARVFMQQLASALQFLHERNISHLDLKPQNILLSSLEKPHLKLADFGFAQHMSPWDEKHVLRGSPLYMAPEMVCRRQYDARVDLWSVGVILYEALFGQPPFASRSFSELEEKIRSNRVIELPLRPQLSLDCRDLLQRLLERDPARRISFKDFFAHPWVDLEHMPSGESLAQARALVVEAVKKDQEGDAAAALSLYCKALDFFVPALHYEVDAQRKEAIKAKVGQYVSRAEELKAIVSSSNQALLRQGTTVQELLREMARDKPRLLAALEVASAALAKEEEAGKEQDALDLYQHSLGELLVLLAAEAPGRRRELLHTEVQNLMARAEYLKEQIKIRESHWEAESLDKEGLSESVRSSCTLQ
# Sequence of UniProt Q9DCZ4 (Q9DCZ4 whole entry): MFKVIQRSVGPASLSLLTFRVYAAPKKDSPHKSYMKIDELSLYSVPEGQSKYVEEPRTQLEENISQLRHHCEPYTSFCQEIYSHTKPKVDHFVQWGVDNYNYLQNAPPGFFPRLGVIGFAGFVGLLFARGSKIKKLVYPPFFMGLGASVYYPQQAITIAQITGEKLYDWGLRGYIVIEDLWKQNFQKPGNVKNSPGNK
# Sequence of UniProt Q6ZQ89 (Q6ZQ89 whole entry): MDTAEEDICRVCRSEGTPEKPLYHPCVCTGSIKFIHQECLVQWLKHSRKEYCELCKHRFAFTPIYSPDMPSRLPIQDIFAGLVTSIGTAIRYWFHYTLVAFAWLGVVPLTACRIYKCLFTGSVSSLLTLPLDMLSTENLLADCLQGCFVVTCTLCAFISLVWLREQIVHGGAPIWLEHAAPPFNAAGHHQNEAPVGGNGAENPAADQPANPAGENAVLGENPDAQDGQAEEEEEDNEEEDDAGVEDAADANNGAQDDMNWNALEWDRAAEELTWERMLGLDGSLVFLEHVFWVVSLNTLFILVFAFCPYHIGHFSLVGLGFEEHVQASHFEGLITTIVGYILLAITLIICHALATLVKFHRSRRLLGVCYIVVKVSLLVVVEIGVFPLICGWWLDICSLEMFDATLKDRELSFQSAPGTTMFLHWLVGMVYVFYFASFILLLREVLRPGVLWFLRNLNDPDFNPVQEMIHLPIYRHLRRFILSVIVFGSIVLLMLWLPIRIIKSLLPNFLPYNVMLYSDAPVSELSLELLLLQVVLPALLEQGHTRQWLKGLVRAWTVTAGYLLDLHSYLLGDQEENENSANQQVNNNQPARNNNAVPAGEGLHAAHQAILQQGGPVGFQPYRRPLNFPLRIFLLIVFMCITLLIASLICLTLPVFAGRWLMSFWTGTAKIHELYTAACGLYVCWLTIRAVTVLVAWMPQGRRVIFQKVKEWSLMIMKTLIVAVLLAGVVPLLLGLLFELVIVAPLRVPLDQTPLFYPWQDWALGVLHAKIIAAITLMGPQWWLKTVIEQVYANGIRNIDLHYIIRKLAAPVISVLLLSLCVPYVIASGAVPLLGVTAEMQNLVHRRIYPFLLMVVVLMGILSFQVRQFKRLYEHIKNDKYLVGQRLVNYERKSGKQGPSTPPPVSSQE
row,Target,log2 fold change
1,"UniProt Q6ZQ89 (peptide sequence: FIHQECLVQWLK, peptide start residue: 34)",0.572
2,"UniProt Q80ZW0 (peptide sequence: YSLLAEIGR, peptide start residue: 207)",-0.855
3,"UniProt Q9WV60 (peptide sequence: LCDSGELVAIKK, peptide start residue: 75)",-4.12
4,"UniProt Q3U3Q1 (peptide sequence: VIELPLRPQLSLDCR, peptide start residue: 230)",-2
5,"UniProt Q9DCZ4 (peptide sequence: TQLEENISQLR, peptide start residue: 58)",0.253
6,"UniProt Q9D2C7 (peptide sequence: MNIFDRK, peptide start residue: 1)",0.348
7,"UniProt Q64459 (peptide sequence: ALLSPTFTSGK, peptide start residue: 131)",-0.273
